# Inconclusive results are not listed. More than one record can exist for a structure, and the calls need not agree. Active and inactive are the calls of the source. Rule for the calls: active = hit-call score of the fitted dose curve at least 0.9, where 1 is the maximum; inconclusive = response in the unintended direction; inactive = score below 0.9.
# Target: Peroxisome proliferator-activated receptor gamma (Homo sapiens) (UniProt P37231)
# Test: ATG_PPARg_TRANS: Attagene TRANS-FACTORIAL HepG2 Assay for human Peroxisome Proliferator-activated Receptor-gamma (PPARg) (AID 2283007)
# Experimental: ATG_TRANS is a cell-based, multiplexed-readout assay that uses HepG2, a human liver cell line, with measurements taken at 24 hours after chemical dosing in a 24-well plate.ATG_PPARg_TRANS is one of 30 assay component(s) measured or calculated from the ATG_TRANS assay. It is designed to make measurements of mRNA induction, a form of inducible reporter, as detected with fluorescence intensity signals by Reverse transcription polymerase chain reaction (RT-PCR) and Capillary electrophoresis technology.Data from the assay component ATG_PPARg_TRANS was analyzed into 1 assay endpoint. This assay endpoint, ATG_PPARg_TRANS, was analyzed in the positive analysis fitting direction relative to DMSO as the negative control and baseline of activity. Using a type of inducible reporter, measures of mRNA for gain-of-signal activity can be used to understand the reporter gene at the transcription factor-level as they relate to the gene PPARG. Furthermore, this assay endpoint can be referred to as a primary readout, because this assay has produced multiple assay endpoints where this one serves a reporter gene function. To generalize the intended target to other relatable targets, this assay endpoint is annotated to the nuclear receptor intended target family, where the subfamily is non-steroidal.
# Human liver HepG2 cells are transiently transfected with multiple reporter transcription units (MRTUs) in 6-well plates using FuGene 6 reagent (Roche; 3 ml FuGene/1 mg DNA). The MRTU constructs are regulated by a cis-regulating element (promoter). […] A major difference between the CIS and TRANS system is that in CIS activities of endogenous TFs are measured, whereas the TRANS assay evaluates changes in activities of exogenous, chimeric NR-Gal4 proteins. […] At the end of 24 hour incubation, total RNA was isolated using TriZol reagent (Invitrogen). The isolated RNA is then reverse-transcribed using oligo(dT) primer and Mo-MLV reverse transcriptase (Invitrogen) with DNAse I (Ambion) treatment for 30 min. The one-tenth of the produced cDNA was amplified by PCR using Taq DNA polymerase (Invitrogen) and two reporter sequence-specific primers. The PCR products were fluorescently labeled by primer extension with 6-arboxyfluorescein (6-FAM) 5'-labeled reporter sequence-specific primer (2 min at 95 C, 20 s at 68 C and 10 min at 72 C) and these products were digested with 5U of HpaI (New England Biolabs) for 2h at 37 C. The fragments were purified using Qiaquick PCR columns (Qiagen), analyzed on an ABI 3130xL genetic analyzer (Applied Biosystems) with peak positions identified by using a set of X-rhodamine (ROX)-labeled MapMarker1000 molecular weight standards (BioVentures). The raw capillary electrophoresis data was processed using Attagraph software (Attagene).
# Peroxisome proliferator-activated receptor gamma (Homo sapiens), sequence (P37231 whole entry, looked up): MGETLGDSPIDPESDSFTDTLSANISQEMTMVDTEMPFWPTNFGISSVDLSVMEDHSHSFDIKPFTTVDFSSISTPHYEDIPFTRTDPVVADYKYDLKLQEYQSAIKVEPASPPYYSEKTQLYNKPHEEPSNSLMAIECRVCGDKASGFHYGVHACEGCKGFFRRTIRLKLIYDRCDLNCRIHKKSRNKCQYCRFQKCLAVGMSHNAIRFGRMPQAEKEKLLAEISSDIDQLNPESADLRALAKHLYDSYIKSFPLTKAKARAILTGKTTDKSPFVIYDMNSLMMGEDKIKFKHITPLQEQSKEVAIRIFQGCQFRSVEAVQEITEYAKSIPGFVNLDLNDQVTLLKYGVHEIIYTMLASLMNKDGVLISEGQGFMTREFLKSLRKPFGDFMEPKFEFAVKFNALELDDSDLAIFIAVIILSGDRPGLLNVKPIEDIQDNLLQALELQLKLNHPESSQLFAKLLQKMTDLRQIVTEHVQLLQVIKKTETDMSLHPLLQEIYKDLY
Structure (SMILES),AC50,outcome
O=C(O)c1cc(Oc2ccc(C(F)(F)F)cc2Cl)ccc1[N+](=O)[O-],37.1 µM (active),–
CCOP(=S)(OCC)SCCSCC,–,inactive
COc1cc(OC)nc(Sc2cccc(Cl)c2C(=O)O)n1,–,inactive
CCOP(=S)(Oc1cnc(C(C)(C)C)nc1)OC(C)C (stereo not given),–,inactive
CN(C)NC(=O)CCC(=O)O,–,inactive
Cc1cc(C2CC2)nc(Nc2ccccc2)n1,50 µM (active),–
Cc1ccn2nc(S(=O)(=O)Nc3c(F)cccc3F)nc2n1,–,inactive
C#CCC1=C(C)C(OC(=O)C2C(C=C(C)C)C2(C)C)CC1=O (stereo not given),28 µM (active),–
O=[N+]([O-])c1cc(C(F)(F)F)c(Cl)c([N+](=O)[O-])c1Nc1ncc(C(F)(F)F)cc1Cl,0.651 µM (active),inactive
CC(C)=CC1C(C(=O)OCN2C(=O)C3=C(CCCC3)C2=O)C1(C)C (stereo not given),50 µM (active),–
CCOP(=O)(OCC)Oc1cc(C)nc(C(C)C)n1,–,inactive
CCCCOC(=O)c1ccccc1C(=O)O,–,inactive
CCCOCC(=Nc1ccc(Cl)cc1C(F)(F)F)n1ccnc1,1.36 µM (active),–
CNC(=O)ON=C(SC)C(=O)N(C)C,–,inactive
CC(C1CC1)C(O)(Cn1cncn1)c1ccc(Cl)cc1 (stereo not given),–,inactive
CCC(=NOC/C=C/Cl)C1=C(O)CC(C2CCOCC2)CC1=O (stereo not given),–,inactive
COP(=O)(NC(C)=O)SC (stereo not given),–,inactive
CCOP(=O)(NC(C)C)Oc1ccc(SC)c(C)c1 (stereo not given),32.3 µM (active),–
CON=C(C(=O)OC)c1ccccc1CON=C(C)c1cccc(C(F)(F)F)c1,50 µM (active),–
CCOP(=S)(OCC)Oc1cc(C)nc(C(C)C)n1,50 µM (active),–

Structure (SMILES),AC50,outcome
CCCCOC(=O)[C@@H](C)Oc1ccc(Oc2ccc(C#N)cc2F)cc1,–,inactive
CCOP(=S)(OCC)OC(Cl)C(Cl)(Cl)Cl (stereo not given),–,inactive
Cc1nn(-c2cc(NS(C)(=O)=O)c(Cl)cc2Cl)c(=O)n1C(F)F,28 µM (active),–
CC1=NNC(=O)N(/N=C/c2cccnc2)C1,–,inactive
CN(C)[C@@H]1C(=O)C(C(N)=O)=C(O)[C@@]2(O)C(=O)C3=C(O)c4c(O)cccc4[C@@](C)(O)[C@H]3[C@H](O)[C@@H]12,–,inactive
Nc1c(Cl)cc([N+](=O)[O-])cc1Cl,–,inactive
O=c1ccc(=O)[nH][nH]1,–,inactive
CNC(=O)ON=C(C)SC,–,inactive
CN1COCN(Cc2cnc(Cl)s2)C1=N[N+](=O)[O-],–,inactive
CC(=NC#N)N(C)Cc1ccc(Cl)nc1,–,inactive
COP(=O)(OC)SCn1c(=O)oc2cc(Cl)cnc21,14.7 µM (active),–
S=C1NCCN1,–,inactive
CCc1cnc(C2=NC(C)(C(C)C)C(=O)N2)c(C(=O)O)c1 (stereo not given),–,inactive
CCOP(=S)(OCC)Oc1ccc2c(C)c(Cl)c(=O)oc2c1,–,inactive
CN(C)C(=O)Nc1cccc(C(F)(F)F)c1,–,inactive
CC(C)[C@H](C(=O)O[C@H](C#N)c1cccc(Oc2ccccc2)c1)c1ccc(Cl)cc1,9.37 µM (active),–
CCCSP(=O)(OCC)Oc1ccc(Br)cc1Cl (stereo not given),–,inactive
COP(=O)(OC)C(O)C(Cl)(Cl)Cl (stereo not given),72.2 µM (active),–
COc1cccc(C(=O)NN(C(=O)c2cc(C)cc(C)c2)C(C)(C)C)c1C,–,inactive

# — PubChem BioAssay (EPA / NIEHS)
